Test [1] is described as follows: cAMP Responsive Elements (CRE) small molecule antagonists, cell-based qHTS assay: qHTS cell viability counter screen (AID 2060913). Further: nearly all actives have a fitted effect of over 40% in size. Put shortly: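 Viability of NKH477-stimulated (0.25 uM final) CRE-bla HEK293T cells is measured by CellTiter-Glo luminescence following 3 hrs compound exposure at 37 C.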
Background: Quantitative high-throughput screening tests each substance at several concentrations.

The nature of test [2]: cAMP Responsive Elements (CRE) small molecule agonists, cell-based qHTS assay: qHTS cell viability counter screen (AID 2060914). Further: nearly all actives have a fitted effect of over 50% in size. The gist of the method:
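Cytotoxicity was measured as ATP luminescence (CellTiter-Glo, 30 min at room temperature) in the same wells as the CRE-bla FRET read-out. HEK293T CRE-bla cells had 3 h compound exposure at 37C/5% CO2.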

Each structure is given as a SMILES string. Values joined by “and” are separate entries in the source; they are usually repeats but may differ in a detail not shown here. Equal values may be shown once. Inconclusive results are not listed. Unmarked numbers belong to inactive results. Active and inactive are the calls of the source. The call rests on the fitted dose curve; in most records, active means well fitted cell-killing curve with a large enough effect in the repeat runs; inconclusive means weak or mixed curves, or effect the other way; inactive means flat fitted curve, though single readings scatter.
On the % scale 0 is the no-effect control and ±100 the full control effect.

In the case of `CC(=O)Nc1ccc(C)cc1`, the Potency entry in test [1] and in test [2] was “inactive” each time.

In the case of `CN(C)c1nc(N(C)C)nc(N(C)C)n1`, the Potency result in test [1] and in test [2] was “inactive” throughout.

On to `CC(=O)N1CCN(c2ccc(O)cc2)CC1`, for which the Potency result in test [1] and in test [2] was “inactive” throughout.

As to `CCN(CC)CCCC(C)Nc1ccnc2cc(Cl)ccc12` (configuration not stated), in test [1], the viability change, negative = cytotoxic is 4.94% [at 8.39 µM] and -2.8% [at 18.9 µM]. Also, the activity change, negative = cytotoxicity in test [2] was -0.2% [at 8.39 µM] and -0.0045% [at 18.9 µM].

For the molecule `Cc1ccnc2ccccc12`, the Potency result in test [1] and in test [2] was “inactive” throughout.

In the case of `C#C[C@]1(O)CC[C@H]2[C@@H]3CCc4cc(OC5CCCC5)ccc4[C@H]3CC[C@@]21C`, the Potency result in test [1] and in test [2] was “inactive” throughout.

Consider `OC[C@H]1O[C@@H](OCCc2ccc(O)cc2)[C@H](O)[C@@H](O)[C@@H]1O`, for which the Potency result in test [1] and in test [2] was “inactive” throughout.

For `CCCCCCCCC(CCCCCC)C(=O)O` (configuration not stated), the Potency entry in test [1] and in test [2] was “inactive” in each case.

Turning to `CC(C)(C)S`, the Potency result in test [1] and in test [2] was “inactive” throughout.

In the case of `Cc1c(C)c2c(c(C)c1O)CCC(C)(COc1ccc(CC3SC(=O)NC3=O)cc1)O2` (configuration not stated), the Potency result in test [1] and in test [2] was “inactive” in each case.

Turning to `O=[N+]([O-])c1ccccc1Nc1ccccc1`, the Potency result in test [1] and in test [2] was “inactive” in each case.

In the case of `S=C([S-])NCCNC(=S)[S-].S=C([S-])NCCNC(=S)[S-].[Mn+2].[Zn+2]`, the Potency result in test [1] and in test [2] was “inactive” throughout.

In the case of `COc1ccc(NS(=O)(=O)c2ccc(N)cc2)nn1`, the Potency entry in test [1] and in test [2] was “inactive” throughout.

Take `CC(C)c1ccc2c(C(C)C)cc(C(C)C)c(S(=O)(=O)O)c2c1`: the Potency result in test [1] and in test [2] was “inactive” throughout.

For the molecule `CC(=O)N[C@@H](CO)C(=O)N[C@@H](CC(=O)O)C(=O)N[C@@H](CCCCN)C(=O)N1CCC[C@H]1C(=O)O`, the Potency entry in test [1] and in test [2] was “inactive” each time.

As to `C=C(C)C(=O)OCCCC`, the Potency entry in test [1] and in test [2] was “inactive” throughout.

Turning to `CC(=O)CC(N)=O`, the Potency entry in test [1] and in test [2] was “inactive” each time.

For the molecule `Cc1ccc(Cl)c(N)c1Cl`, the Potency result in test [1] and in test [2] was “inactive” in each case.

In the case of `CC(C)OC(=O)C(O)(CC(=O)O)CC(=O)O`, the Potency entry in test [1] and in test [2] was “inactive” each time.

Take `O=[N+]([O-])c1ccc(CO)cc1`: the Potency entry in test [1] and in test [2] was “inactive” each time.

For the molecule `CC(O)C(CO)C(C)O` (configuration not stated), the Potency result in test [1] and in test [2] was “inactive” each time.

With `NC(=O)NS(=O)(=O)c1ccc(N)cc1`, the Potency entry in test [1] and in test [2] was “inactive” throughout.

With `CC1(C)C(O)C(C)(C)C1O` (configuration not stated), the Potency result in test [1] and in test [2] was “inactive” each time.

For the molecule `CC(C)C(=O)OCCOc1ccccc1`, the Potency entry in test [1] and in test [2] was “inactive” throughout.

`c1ccc(CNc2ncnc3c2ncn3C2CCCCO2)cc1` (configuration not stated): the Potency result in test [1] and in test [2] was “inactive” in each case.

Consider `C=Cc1cccc(C)c1`, for which the Potency result in test [1] and in test [2] was “inactive” in each case.

For the molecule `NC(=O)NNC(N)=O`, the Potency entry in test [1] and in test [2] was “inactive” each time.

For `O=C1CCC(C2CCCCC2)CC1`, the Potency entry in test [1] and in test [2] was “inactive” throughout.

On to `CCCC1CCC(=O)O1` (configuration not stated), for which the Potency entry in test [1] and in test [2] was “inactive” each time.

For the molecule `CC1(C)C(=O)C(C)(C)C1=O`, the Potency entry in test [1] and in test [2] was “inactive” each time.

For the molecule `COC(=O)CCCCC(CCSS/C(CCO)=C(\C)N(C=O)Cc1cnc(C)nc1N)SC(C)=O` (configuration not stated), the Potency result in test [1] and in test [2] was “inactive” throughout.

Consider `CO[C@@]1(NC(=O)CSCC#N)C(=O)N2C(C(=O)O)=C(CSc3nnnn3C)CS[C@@H]21`, for which the Potency result in test [1] and in test [2] was “inactive” in each case.

As to `CC(C=O)Cc1ccc(C(C)(C)C)cc1` (configuration not stated), the Potency entry in test [1] and in test [2] was “inactive” each time.

As for `O=C(C(=O)c1ccccc1)c1ccccc1`, the Potency result in test [1] and in test [2] was “inactive” each time.

As to `CCCCCCCC(=O)OCC(O)CO` (configuration not stated), the Potency result in test [1] and in test [2] was “inactive” in each case.

In the case of `CC(CC=O)c1ccccc1` (configuration not stated), the Potency entry in test [1] and in test [2] was “inactive” throughout.

Take `COc1ccccc1N1CCN(CC(O)COc2cccc3ccccc23)CC1` (configuration not stated): the Potency entry in test [1] and in test [2] was “inactive” each time.

Regarding `CC(C)NCC(O)c1cc(O)cc(O)c1` (configuration not stated), the Potency result in test [1] and in test [2] was “inactive” in each case.

For `CCCOC(=O)c1ccccc1`, the Potency entry in test [1] and in test [2] was “inactive” each time.

`CCOC(=O)COc1ccc(C)cc1`: the Potency result in test [1] and in test [2] was “inactive” each time.

For the molecule `CC1=C(C/C=C(\C)CCC[C@H](C)CCC[C@H](C)CCCC(C)C)C(=O)c2ccccc2C1=O`, the Potency entry in test [1] and in test [2] was “inactive” each time.

With `CCCCCCOC(=O)CCCCC`, the Potency entry in test [1] and in test [2] was “inactive” in each case.

Consider `CCCC(=O)c1ccccc1`, for which the Potency result in test [1] and in test [2] was “inactive” each time.

In the case of `O=C1OC(=O)c2cc(Oc3ccc4c(c3)C(=O)OC4=O)ccc21`, the Potency entry in test [1] and in test [2] was “inactive” throughout.

Consider `CC(CCC(=O)O)C(=O)O` (configuration not stated), for which the Potency result in test [1] and in test [2] was “inactive” each time.

In the case of `CCCCS(=O)(=O)N[C@@H](Cc1ccc(OCCCCC2CCNCC2)cc1)C(=O)O`, the Potency entry in test [1] and in test [2] was “inactive” throughout.

In the case of `C1=COCCC1`, the Potency entry in test [1] and in test [2] was “inactive” throughout.

Take `NNC(=O)CCCCC(=O)NN`: the Potency entry in test [1] and in test [2] was “inactive” throughout.

For `COC(=O)Nc1nc2ccc(S(=O)c3ccccc3)cc2[nH]1` (configuration not stated), the Potency result in test [1] and in test [2] was “inactive” throughout.

For the molecule `CCN(C=O)CC`, the Potency result in test [1] and in test [2] was “inactive” throughout.

For `C[C@]1(Cn2ccnn2)[C@H](C(=O)O)N2C(=O)C[C@H]2S1(=O)=O`, the Potency result in test [1] and in test [2] was “inactive” throughout.

With `CCOC(C)OCC`, the Potency entry in test [1] and in test [2] was “inactive” throughout.

As for `O=C(O)CCC(=O)Nc1ccc(S(=O)(=O)Nc2nccs2)cc1`, the Potency entry in test [1] and in test [2] was “inactive” each time.

For `O=C(NCC(O)CO)c1c(I)c(C(=O)NCC(O)CO)c(I)c(N(CCO)C(=O)CO)c1I` (configuration not stated), the Potency result in test [1] and in test [2] was “inactive” each time.

`NC[C@H]1O[C@H](O[C@H]2[C@H](O)[C@@H](O[C@H]3O[C@H](CO)[C@@H](O)[C@H](N)[C@H]3O)[C@H](N)C[C@@H]2N)[C@H](N)[C@@H](O)[C@@H]1O`: in test [1], the viability change, negative = cytotoxic was -2.98% [at 18.9 µM]. Further, the activity change, negative = cytotoxicity in test [2] was -6.94% [at 18.9 µM].

Take `CN1[C@@H]2CC[C@H]1CC(NC(=O)n1c(=O)[nH]c3ccccc31)C2` (some centres not stated): the Potency entry in test [1] and in test [2] was “inactive” in each case.

For the origin of these results see PubChem BioAssay (Tox21).
